# In the library only some 19% were active in any assay of this set; here they are far more common.
# TDP1 cell noCPT: qHTS for Inhibitors of human tyrosyl-DNA phosphodiesterase 1 (TDP1): qHTS in cells in absence of CPT; DT40 Tdp1-/- hTDP1 cells, no CPT, ATP luminescence, 48 h; hit rate 15% among 420,000; Potency, µM (titrated, usually from 46.2 µM), for inactives: at the top dose activity change, negative = growth inhibition, hits mostly inhibitors; AID 686978, 2013; note: nearly all actives have a fitted effect of over 55% in size
#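 Luminescent ATP content (CellTiter-Glo) served as the growth readout. Knockout chicken DT40 cells expressing human TDP1 were exposed to compounds without camptothecin for a minimum 48 hr at 37 °C.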
# KB-V1 MDR tox: qHTS assay for MDR1-selective chemotherapeutics: Primary screen using the drug-selected MDR subline cells KB-V1 | hit rate 3.4% among 400,000 | KB-V1 MDR cells viability, CellTiter-Glo, 72 h | Potency, µM (series often up to 46.1 µM), usual class: cytotoxic; note: nearly all actives have a fitted effect of over 60% in size
#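 Potencies derive from concentration-effect curves fitted to normalized luminescence (CellTiter-Glo) of KB-V1 cells treated for 72 h at 37 degrees C in phenol-red-free DMEM containing 10% FBS.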
# HT1080 IDH1KD tx: qHTS for induction of synthetic lethality in tumor cells producing 2HG: qHTS for the HT-1080-IDH1KD cell line. hit rate 2% among 360,000. HT-1080 IDH1 knockdown viability, ATP luminescence, 48 h. Potency, µM (doses to about 46.1 µM), without a hit: top-dose activity, negative = toxicity, most hits filed as cytotoxic;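 note: 0% = DMSO wells and -100% = cell-free medium wells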
#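 Cytotoxicity counter-line: IDH1KD HT-1080, 48 h, CellTiter-Glo. Curves classed by r2, magnitude and activity.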
# TDP1 cell CPT: qHTS for Inhibitors of human tyrosyl-DNA phosphodiesterase 1 (TDP1): qHTS in cells in presence of CPT | chicken DT40 Tdp1-/-;hTDP1 cells + 20 nM CPT, ATP luminescence, 48 h | Potency, µM (series often up to 46.2 µM), without a hit: at the top dose activity change, negative = growth inhibition, most hits filed as inhibitors | hit rate 12% among 420,000; note: nearly all actives have a fitted effect of over 55% in size
#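 Cell growth measured by CellTiter-Glo luminescence after a minimum 48 h, 37 C compound exposure with 20 nM CPT in Tdp1-knockout DT40 cells stably expressing hTDP1, seeded 400/well; qHTS titration format.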
# KB-3-1 tox: qHTS assay for MDR1-selective chemotherapeutics: Primary screen using the parental adenocarcinoma cell KB-3-1. KB-3-1 viability, CellTiter-Glo ATP luminescence, 72 h. Potency, µM (series often up to 46.1 µM), usual class: cytotoxic. hit rate 1.4% among 400,000. AID 1347075, 2019; note: nearly all actives have a fitted effect of over 60% in size
#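 Here the drug-naive KB-3-1 line serves as comparator for MDR sub-line selectivity; cells received compound titrations, 72 h at 37 °C, then CellTiter-Glo readout.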
# HT1080-NT tox: qHTS for induction of synthetic lethality in tumor cells producing 2HG: qHTS for the HT-1080-NT fibrosarcoma cell line; HT-1080-NT fibrosarcoma viability, CellTiter-Glo ATP luminescence, 48 h; Potency, µM (series often up to 46.1 µM), for inactives: at the top dose activity, negative = less viability, actives largely listed as cytotoxic; hit rate 1.6% among 360,000;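 note: NT is the 2HG producing partner of a matched IDH1 knockdown line; 0% = DMSO-treated cells and -100% = media-only wells without cells; nearly all actives have a fitted effect of over 55% in size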
#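 Luminescent CellTiter-Glo readout after 48 hours of compound exposure at 37 degrees C defined viability of HT-1080-NT cells. Activity was normalized to DMSO wells and cell-free media wells; concentration-response curves were fitted and assigned curve classes.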
# * = called active by the depositor; i = inactive; ? = inconclusive; nt = no result shown; ! = a repeat was not active; [ ] = remark or other dose. Calls come from the whole dose curve; as a rule, active = well fitted curve in the direction sought with a large enough effect; inconclusive = small, poorly fitted or top-dose-only effect, or another doubt; inactive = no such curve, though single readings can be large; an effect the other way counts as inactive or inconclusive. Unless noted, % is set by controls: 0 for no effect and ±100 for the full control effect; potency is the fitted concentration of half-maximal effect.
SMILES,TDP1 cell noCPT,KB-V1 MDR tox,HT1080 IDH1KD tx,TDP1 cell CPT,KB-3-1 tox,HT1080-NT tox
Cc1ccc(C)c(S(=O)(=O)NCc2ccc(C(=O)N3CCC(Cc4ccccc4)CC3)cc2)c1,?,i,?,?,i,?
Cc1nn(CC(=O)OCC(=O)c2ccccc2)c(C)c1[N+](=O)[O-],-2%,?,-2%,-20%,?,0%
O=C(CCc1ccccc1)Nc1cccc(S(=O)(=O)N2CCOCC2)c1,?,i,5%,?,i,10%
CC(=O)Nc1ccc(S(=O)(=O)N2CCN(c3nc(NC4CCCC4)c4ccccc4n3)CC2)cc1,?,?,?,?,?,18µM*
O=c1cc(C(F)(F)F)[nH]c(=S)n1-c1ccccc1,0%,?,11%,2%,i,-1%
CCn1nnc2cc(C(=O)Nc3cccc(Cl)c3)ccc21,-17%,i,nt,6%,i,nt
COC(=O)c1c(NC(=O)Cc2coc3ccc(C(C)C)cc23)sc2c1CCC2,?,i,nt,?,i,nt
COc1[nH]c(/N=C/c2ccco2)c(C#N)c1C#N,?,i,nt,16µM*,?,nt
Cc1ccccc1CNC(=O)c1ccc(NC(=O)c2nsc3ccccc23)cc1,12µM*,i,nt,15µM*,i,nt
CCN(c1ccccc1)S(=O)(=O)c1ccc(Oc2ccccc2)c(N)c1,?,i,-20%,?,i,?
N#Cc1ccccc1S(=O)(=O)N1CCN(CC(=O)Nc2ccccc2C(=O)NC2CC2)CC1,-21%,i,-2%,-23%,?,3%
CCOC(=O)c1cccc(NC(=O)COc2ccc3c(C)cc(=O)oc3c2)c1,5%,nt,nt,-3%,nt,nt
O=C(Nc1ccccc1)/C(=C/c1ccccc1)c1ccccc1,12µM*,?,-1%,?,i,5%
COc1ccc(NC(=O)C(Cc2ccccc2)n2cccc2)c(OC)c1 (stereo not drawn),18µM*!,i,0%,23µM*!,?,3%
c1ccc(C2=NNC(=NC3CC3)SC2)cc1,18µM*,i,18µM*,?,?,?
CCN(Cc1ccccc1)C(=O)/C=C/c1ccccc1[N+](=O)[O-],?,i,-1%,16µM*,i,0%
O=C(CSc1ncc(S(=O)(=O)c2ccc(Cl)cc2)c(=O)[nH]1)Nc1ccc2c(c1)OCCO2,nt,i,nt,nt,i,nt
Cc1cc(C)nc(-n2nc(C)cc2NC(=O)c2ccc(S(=O)(=O)N3CCOCC3)cc2)n1,-24%,i,0%,-30%,i,27%
CCN(CC)C(=O)Cn1cc(S(=O)(=O)CC(=O)NCc2ccc(C)cc2)c2ccccc21,-12%,i,12%,-16%,i,16%
CNC(=O)C[C@H]1C(=O)N(c2ccccc2)C[C@@H]1Cc1ccccc1,-4%,i,8%,-13%,i,2%
Cc1ccc(Cn2cc(/C=N/NC(=O)Cc3nnc(NC(=O)c4ccc(C)cc4)s3)c3ccccc32)cc1,6.5µM*,i,5%,12µM*,i,8%
CC(C)(C)OC(=O)N1CCC(c2c(C(=O)NCCN3CCOCC3)cnn2-c2cccc(F)c2)CC1,-26%,i,nt,-26%,i,nt
COc1cccc(CNc2nc3ccccc3n2CCN2CCCCC2)c1,?,?,?,13µM*,?,?
O=C(O)CSc1cc(NS(=O)(=O)c2ccc(Cl)cc2)c2ccccc2c1O,2.3µM*,?,26µM*,4.6µM*,?,?
CCn1c2ccccc2c2nnc(SCCN3CCCCC3)nc21,?,i,-11%,26µM*,i,-9%
SMILES,TDP1 cell noCPT,KB-V1 MDR tox,HT1080 IDH1KD tx,TDP1 cell CPT,KB-3-1 tox,HT1080-NT tox
Cc1ccc(-c2ccc(CCC(=O)O)n2-c2cccc(C)c2C)cc1,-20%,?,nt,-15%,i,nt
CC(c1ccccc1)n1cc2c(c1-c1ccccc1Br)c(=O)n(C)c(=O)n2C (stereo not drawn),18µM*,i,nt,16µM*,i,nt
CC1(c2ccccc2Br)NC(=O)N(CC(=O)N2CCc3ccccc3C2)C1=O (stereo not drawn),?,i,-2%,-28%,i,-11%
CNc1ncnc2ccc(-c3ccc4c(c3)OCO4)cc12,18µM*,nt,nt,23µM*,nt,nt
COc1ccc(C2=NN(C3=NN=C(N)Cc4ncnn43)C(O)(C(F)(F)F)C2)cc1 (stereo not drawn),9%,?,0%,15%,i,23%
CCC(NC(=O)c1ccncc1)c1ccccc1 (stereo not drawn),?,i,-2%,-3%,i,7%
CCC(C(=O)O/N=C(\N)c1ccccc1)c1ccccc1 (stereo not drawn),-26%,i,3%,-15%,i,8%
COc1ccc(NC(=O)c2cc(C3CCCCN3S(=O)(=O)Cc3ccccc3)on2)c(C)c1 (stereo not drawn),-94%,i,-6%,-84%,i,4%
O=C1c2oc3ccccc3c(=O)c2C(c2cccc(O)c2)N1Cc1ccc(F)cc1 (stereo not drawn),21µM*,i,nt,?,i,nt
CCc1ccccc1NC(=O)CC1SCCNC1=O (stereo not drawn),13%,i,18%,3%,i,4%
Cc1ccc(NC(=O)CN2CCN(S(=O)(=O)c3ccc4c(c3)OCCO4)CC2)c(C)c1,?,i,0%,-28%,i,-2%
O=C(C1CCCCC1)N1CCC(CO)(Cc2ccccc2Cl)CC1,21µM*,i,2%,?,i,0%
